High-throughput results: PubChem BioAssay, several laboratories
Only some compounds are listed: those with a hit (about 2% of all), similar ones and a draw of the others.
SKKanGAS inh: inhibitors of SKKanGAS S. pyogenes growth in kanamycin (SK-promoter or general growth effect); BacTiter-Glo, 6 h; AID 1662; 1.3% of 300,000 active; inhibition, % at 7.5 µM;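 active means mean replicate score, as percent of positive control median, at least 50; inconclusive means mean below 50 but one replicate at or above 50; inactive means mean and every replicate below 50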;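 further: strain carries kanamycin resistance gene driven by streptokinase promoter and grows in 40 µg/ml kanamycin; loss of luminescence reflects streptokinase promoter inhibition or plain growth inhibition; 0% = median of DMSO wells and 100% = positive control at its reference dose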
PolyA inh: inhibitors of polyadenylation in S. cerevisiae. 0.02% of 300,000 active. activity score, % at 12 µM. S. cerevisiae SKY197-pL101 polyadenylation reporter, beta-gal luminescence; efflux-impaired pdr1/pdr3 knockout yeast; score 100 = 6 SD above DMSO;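 active means lowest replicate activity score at least 50, where 100 means six control SD above control mean; inconclusive means lowest score under 50 but half or more replicates reach 50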;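 further: yeast exposed to compound for 9 h at 30 °C; higher score means more reporter readthrough which indicates perturbed polyadenylation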
CR mimetic SO: lowers age-related superoxide in aged yeast cells | 0.18% of 330,000 active | superoxide response (% of plate mean), % at 10 µM | S. cerevisiae aged cells, superoxide DHE fluorescence; stronger effect = lower value;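 active means superoxide response under a set limit, about three screen SD below normal, cut at about 65% in these data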;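 further: yeast aged for seven days with compound at 30 °C before DHE staining; 100% = average MFI of all compound-treated wells on the plate with controls excluded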
Calb FLC: C. albicans growth modulation with fluconazole; C. albicans CaCi-2 (fluconazole-resistant clinical isolate) + fluconazole, Alamar Blue growth, 48 h; growth inhibition, % (concentration not given with the values); 0.57% of 300,000 active;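 active means growth inhibition above about 58% in most replicates, limit read from the data, passing the limit was not always enough; inconclusive means exactly half the replicates above a set limit; inactive means most replicates below a set limit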;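 further: all wells also contain fluconazole at 8 µg/ml as a sub-toxic cotreatment; 0% = median of DMSO wells and 100% = median of geldanamycin control wells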
Platelet DG rel: platelet dense granule release activity; human platelet-rich plasma, SFLLRN dense granule ATP release, luminescence; inhibition, %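 (compounds screened at 7.5 µM in platelet-rich plasma)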; 0.22% of 300,000 active;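 active means mean replicate score, as percent of positive control, at or above 50; inconclusive means mean below 50 but at least one replicate at or above 50; inactive means mean and every replicate below 50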
The depositor's hits bear a star; ? = inconclusive; . = no result shown.

SMILES | SKKanGAS inh | PolyA inh | CR mimetic SO | Calb FLC | Platelet DG rel
Cn1c(=O)c(C(=O)NNC(=O)c2ccc(Br)cc2)c(O)c2ccccc21 | 91.9* | 31.9 | 82.8 | 0.1 | -14.2
C=CCn1c(NC(=O)c2ccccc2)nc2ccccc21 | 65.4* | -1.7 | 102.2 | 31.6 | -1.9
O=C(N/N=C/c1cc(Cl)ccc1O)c1cccnc1 | 84.6* | 8.4 | 95.5 | 19.6 | -6.5
NS(=O)(=O)c1ccc(CNC(=O)c2cc(=O)c3ccccc3o2)cc1 | 3.0 | -2.7 | 98.5 | -5.2 | -12.1
O=[N+]([O-])c1ccc(Sc2nc3ccccc3o2)c([N+](=O)[O-])c1 | 8.5 | -92.6 | 108.8 | 93.2* | -16.6
CCCn1c(NC(=O)c2ccc(Br)cc2)nc2ccccc21 | -4.5 | -27.1 | 99.0 | 0.7 | -5.4
Cn1c(CCC(=O)O)nc2cc(S(=O)(=O)N3CCCC3)ccc21 | . | . | 84.5 | . | .
COC(=O)[C@H](C)NC(=O)NCc1ccccc1 | 1.3 | 16.8 | 101.8 | 5.1 | 3.6
Cc1ccc2nsnc2c1NC(=O)CCc1ccccc1 | -1.7 | 8.5 | 103.5 | -26.1 | -7.4
Cc1ccc(C(=O)NNC(=S)NC(=O)c2ccco2)cc1 | 72.8* | -25.2 | 206.6 | 28.2 | -7.3
COc1cc(-c2nnc(SCc3cc(=O)oc4cc(O)c(O)cc34)o2)cc(OC)c1OC | -5.0 | 5.0 | 93.2 | 104.3* | -0.4
O=C(/C=C/c1cn(-c2ccccc2)nc1-c1ccccc1)Nc1ccc(C(=O)O)cc1 | 49.9* | -6.6 | 121.0 | -0.7 | -1.4
CCCn1c(CC)nc([N+](=O)[O-])c1Sc1ccc(C)cc1 | 8.7 | -15.2 | 101.8 | -3.1 | -7.8
O=[N+]([O-])c1ccc(COc2ccc(-c3[nH]ncc3-c3ccc(Cl)cc3)c(O)c2)cc1 | 94.8* | 4.2 | 111.4 | -3.3 | 8.6
Cc1cc(C)c(NC(=O)C2=COCCO2)c(C)c1 | -5.5 | 6.6 | 95.8 | . | -8.4
Nc1nnnn1/N=C/c1cccc(Oc2ccccc2)c1 | -16.2 | -31.8 | 97.8 | 78.1* | -3.4
CCCOc1cccc(-c2cc(C(=O)N/N=C/c3ccccn3)c3ccccc3n2)c1 | 92.5* | -36.2 | 90.2 | -0.9 | -9.5
NC(=O)C1(C(N)=O)OC1c1ccc(Cl)c(Cl)c1 (stereo unspecified) | -4.2 | -3.9 | 103.9 | -11.5 | 3.8
COc1ccc(CC(=O)NNC(=O)COc2ccc(Cl)cc2C)cc1S(=O)(=O)N1CCOCC1 | . | . | 64.5* | . | .
CC(C)(C)c1cc(CCC(=O)NNC(=S)NC(=O)c2ccccc2)cc(C(C)(C)C)c1O | 97.1* | 2.4 | 95.1 | 71.2 | 18.2
COc1cccc(C(=O)OCC(=O)c2c(N)n(C)c(=O)n(C)c2=O)c1 | . | . | 106.6 | . | .
CCN(CC)CCCNC(=O)C1CCC(CNS(=O)(=O)c2ccc(Cl)cc2)CC1 (stereo unspecified) | -4.1 | -3.7 | 98.0 | -8.1 | -1.1
O=C(NNc1c2ccccc2nc2ccccc12)c1ccc(O)cc1O | 51.5* | 4.3 | 96.8 | -6.7 | -2.6
COc1ccc(C(c2c(O)ccc3ccccc23)N2CCOCC2)c(OC)c1 (stereo unspecified) | 7.1 | 11.3 | 92.9 | 87.4* | 3.0
COc1cccc(-c2nnc(NC(=O)CCS(=O)(=O)c3ccc(C)cc3)o2)c1 | -5.3 | 9.5 | 113.0 | -4.4 | 8.4
SMILES | SKKanGAS inh | PolyA inh | CR mimetic SO | Calb FLC | Platelet DG rel
O=C(CSc1nnc(COc2ccccc2)o1)Nc1ccc(F)cc1 | -9.9 | -2.6 | 96.2 | -12.6 | 7.4
O=C(C[n+]1ccc(C(=O)NCCCO)cc1)c1cccc(Br)c1 | -9.3 | -0.8 | 125.7 | -0.2 | -3.6
Cc1ccc(-c2nn3c(-c4ccco4)nnc3c3ccccc23)cc1S(=O)(=O)NCC1CCCO1 (stereo unspecified) | 14.5 | -6.8 | 123.0 | 8.6 | -1.7
CCN1C(=O)C(CC(=O)Nc2ccc(Br)cc2)N(CCCc2ccccc2)C1=S (stereo unspecified) | 91.8* | 0.8 | 89.8 | 21.5 | -1.4
Nc1nnnn1/N=C/c1ccccc1 | -2.6 | -8.3 | 90.5 | 9.3 | 4.6
O=C(CSc1nc(N2CCOCC2)nc(N2CCOCC2)n1)Nc1cccc(C(F)(F)F)c1 | 53.7* | 5.7 | 88.6 | -4.7 | 5.0
COC(=O)c1[nH]c2cc(C)ccc2c1NC(=O)CN1CCc2cc(OC)c(OC)cc2C1 | 3.4 | -0.2 | 98.4 | 100.5* | 2.5
COc1ccccc1NC(=O)Cn1cnc2c(cnn2-c2ccccc2)c1=O | -2.6 | 12.7 | 108.9 | 91.4* | -0.4
Cc1cc(=O)n2[nH]cc(-c3ccccc3)c2n1 | -1.4 | -15.0 | 99.7 | 0.7 | 15.9
N#Cc1c2n(c(=S)n(-c3ccc(F)cc3)c1=O)CCCCC2 | 7.6 | -1.5 | 89.8 | 3.6 | 2.5
COc1ccccc1C(=O)NC(CCSC)C(=O)NCC(c1cccs1)N1CCOCC1 (stereo unspecified) | -0.5 | 5.4 | 99.7 | 1.3 | -0.3
COc1ccc(C(=O)Nc2nnc(C3=COCCO3)o2)cc1 | 26.4 | 2.1 | 97.0 | 7.6 | -5.3
Cc1ccc(C(=O)Nc2nc(-c3ccccn3)cs2)cc1S(=O)(=O)N1CCOCC1 | . | . | 113.1 | . | .
COc1ccccc1CNC(=O)c1sccc1-c1ccccc1 | 0.6 | -12.4 | 99.9 | 12.2 | -4.2
CCc1cccc2c(C(=O)COC(=O)c3ccc([N+](=O)[O-])s3)c[nH]c12 | 100.0* | -102.2 | 84.7 | 9.4 | -1.6
COc1ccc(N2CCN(C(=O)c3cc(=O)c4ccc(C)cc4o3)CC2)cc1 | 7.7 | 8.6 | 106.0 | -0.5 | -0.7
O=C1CCC/C(=N/Nc2ccc(Cl)cc2)C1 | 11.9 | 7.3 | 79.5 | 105.7* | -3.5
Cc1cc(C)n(-c2nc(NC(C)(C)C)nc(NC(C)(C)C)n2)n1 | 111.2* | -2.0 | 95.7 | -0.8 | 4.0
CCOC(=O)c1ccc(NC(=O)c2nc[nH]c2C(=O)N[C@@H](CC(C)C)C(=O)OC(C)(C)C)cc1 | 20.8 | 4.0 | 115.9 | 3.1 | 1.7
Cc1[nH]c2ccccc2c1/C=N/Nc1nc2ccccc2[nH]1 | 61.2* | 6.9 | 86.4 | -14.4 | 3.1
Cn1nnc(-c2ccc(OCc3ccccc3F)cc2)n1 | 52.6* | -8.1 | 97.1 | -5.2 | 29.6
O=C(COc1ccccc1)Nc1nnc(-c2ccc(F)cc2)o1 | 27.8 | 2.1 | 103.5 | 63.9 | -6.5
COc1ccc(C(=O)N(CN2CCCC2=O)c2ccc(C)cc2)cc1 | -2.9 | 24.5 | 89.5 | 103.1* | 6.4
CC(=O)Nc1ccc(NC(=O)CSc2nnc(NC(=O)c3ccc(Br)o3)s2)cc1 | 73.0* | 7.9 | 101.2 | -6.8 | 7.6
Cc1ccc(CNC(=O)CSc2nnc(CNC(=O)c3ccccc3)o2)cc1 | 1.4 | 9.1 | 97.4 | -10.9 | 9.4
CN(C)CCNC=C(C(=O)Nc1ccc(Cl)cc1Cl)C(=O)Nc1ccc(Cl)cc1Cl | 55.5* | -6.8 | 81.8 | -7.5 | -17.9
O=C(NCC1CCCO1)c1nn2c(c1Cl)NC(c1ccc(F)cc1)CC2C(F)(F)F (stereo unspecified) | . | . | 108.0 | . | .
